Records with an inconclusive call do not appear. Calls of active or inactive are those of the source. Unless noted, calls come from the whole dose curve; as a rule, active = well fitted curve in the direction sought with a large enough effect in the repeat runs; inconclusive = weak or mixed curves; inactive = no such curve, though single readings can be large; an effect the other way counts as inactive or inconclusive.
Columns and labels:
[1] = molecular target: Thyrotropin-releasing hormone receptor (Homo sapiens) (UniProt P34981); assay: qHTS assay to identify small molecule agonists of the thyrotropin-releasing hormone receptor (TRHR) signaling pathway (AID 1346891; calls by dose curve; note: series mostly up to about 58 µM)
Thyrotropin-releasing hormone receptor (Homo sapiens), sequence (P34981 whole entry, looked up): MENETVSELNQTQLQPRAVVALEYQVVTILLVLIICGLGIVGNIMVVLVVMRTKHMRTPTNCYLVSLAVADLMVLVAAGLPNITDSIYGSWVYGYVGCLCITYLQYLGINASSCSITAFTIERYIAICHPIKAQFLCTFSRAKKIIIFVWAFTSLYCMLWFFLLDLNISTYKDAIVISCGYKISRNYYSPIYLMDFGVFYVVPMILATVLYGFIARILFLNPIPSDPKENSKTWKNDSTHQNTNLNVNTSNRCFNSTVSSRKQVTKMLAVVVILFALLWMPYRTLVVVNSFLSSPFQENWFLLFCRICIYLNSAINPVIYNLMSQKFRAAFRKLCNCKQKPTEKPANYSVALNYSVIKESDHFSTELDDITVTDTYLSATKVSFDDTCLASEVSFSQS
How it was run: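 HEK293 cells expressing TRHR plated 18 h at 37 C/5% CO2, calcium dye-loaded 2 h at 37 C, then compound added (agonist mode); kinetic calcium fluorescence read 3 min at 1 s intervals; 15 concentrations in triplicate.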

[2] = Human pregnane X receptor (PXR) small molecule agonists, qHTS cell viability counter screen (AID 1346977); note: nearly all actives have a fitted effect of over 50% in size
How it was run: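 PXR-Luc HepG2 cells (2,000/well, 5% charcoal-stripped FBS) preincubated 5 hr, then exposed to compounds 24 hr at 37 C. Viability read in the same wells by CellTiter-Fluor fluorescence, reagent added at 23 hr, 1 hr incubation.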

[3] = Caspase-3/7 induction in HepG2 cells by small molecules, qHTS assay (AID 1346978); note: nearly all actives have a fitted effect of over 15% in size
How it was run: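 Caspase-3/7 induction was measured by Caspase-Glo 3/7 luminescence (30 min, room temperature) after a 17 hr compound exposure of wild-type HepG2 cells seeded at 2,000 per well and pre-incubated 5 hr.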

[4] = Caspase-3/7 induction in CHO-K1 cells by small molecules, qHTS cell viability counter screen (AID 1346979); note: nearly all actives have a fitted effect of over 35% in size; note: potency is the fitted concentration of half-maximal effect
How it was run: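 Wild-type CHO-K1 cells (1,500/well) treated with compound after 5 h plating; after 16 h at 37C, viability read as CellTiter-Fluor fluorescence following 1 h reagent incubation, in the same wells as the caspase read.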

[5] = Caspase-3/7 induction in CHO-K1 cells by small molecules, qHTS assay (AID 1346980); note: nearly all actives have a fitted effect of over 15% in size
How it was run: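 Luminescent Caspase-Glo 3/7 read (30min, room temperature) quantified apoptosis induction. Cells were wild-type CHO-K1, treated with compound for 17hr at 37 C and 5% CO2.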

[6] = molecular target: Nuclear receptor subfamily 1 group I member 2 (Homo sapiens) (UniProt O75469); assay: Human pregnane X receptor (PXR) small molecule agonists, qHTS assay (AID 1346982); note: nearly all actives have a fitted effect of over 35% in size; note: potency is the fitted concentration of half-maximal effect
Nuclear receptor subfamily 1 group I member 2 (Homo sapiens), sequence (O75469 whole entry, looked up): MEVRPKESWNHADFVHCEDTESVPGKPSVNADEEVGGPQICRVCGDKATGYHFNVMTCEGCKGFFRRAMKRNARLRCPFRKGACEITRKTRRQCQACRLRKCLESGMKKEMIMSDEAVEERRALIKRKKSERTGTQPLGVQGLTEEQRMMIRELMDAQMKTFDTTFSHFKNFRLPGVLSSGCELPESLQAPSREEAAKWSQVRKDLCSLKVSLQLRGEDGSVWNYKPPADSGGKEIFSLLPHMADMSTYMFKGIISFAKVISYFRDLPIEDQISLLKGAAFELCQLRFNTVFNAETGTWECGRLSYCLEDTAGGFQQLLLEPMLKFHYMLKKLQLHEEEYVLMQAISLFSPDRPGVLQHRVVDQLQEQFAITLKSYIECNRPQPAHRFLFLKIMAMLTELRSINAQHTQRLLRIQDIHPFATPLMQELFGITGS
How it was run: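 Luciferase signal from ONE-Glo (30 min, room temperature) measured activation of hPXR-driven CYP3A4 reporter expression in PXR-Luc HepG2 cells treated with compounds for 24 hr at 37 C.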

[7] = Caspase-3/7 induction in HepG2 cells by small molecules, qHTS cell viability counter screen (AID 1346981); note: nearly all actives have a fitted effect of over 30% in size; note: potency is the fitted concentration of half-maximal effect
How it was run: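 HepG2, WT, 2,000 cells/well; 5 hr pre-incubation 37 C/5% CO2; compound pin-transferred from DMSO; 16 hr exposure; CellTiter-Fluor, 1 hr; fluorescence read.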

[8] = molecular target: Nuclear receptor subfamily 1 group I member 2 (Rattus norvegicus) (UniProt Q9R1A7); assay: Rat pregnane X receptor (rPXR) activation by small molecules, qHTS assay (AID 1346983); conditions: rPXR luciferase reporter cells, One-Glo luminescence, 24 h; stronger effect = higher value; note: nearly all actives have a fitted effect of over 20% in size
Nuclear receptor subfamily 1 group I member 2 (Rattus norvegicus), sequence (Q9R1A7 whole entry, looked up): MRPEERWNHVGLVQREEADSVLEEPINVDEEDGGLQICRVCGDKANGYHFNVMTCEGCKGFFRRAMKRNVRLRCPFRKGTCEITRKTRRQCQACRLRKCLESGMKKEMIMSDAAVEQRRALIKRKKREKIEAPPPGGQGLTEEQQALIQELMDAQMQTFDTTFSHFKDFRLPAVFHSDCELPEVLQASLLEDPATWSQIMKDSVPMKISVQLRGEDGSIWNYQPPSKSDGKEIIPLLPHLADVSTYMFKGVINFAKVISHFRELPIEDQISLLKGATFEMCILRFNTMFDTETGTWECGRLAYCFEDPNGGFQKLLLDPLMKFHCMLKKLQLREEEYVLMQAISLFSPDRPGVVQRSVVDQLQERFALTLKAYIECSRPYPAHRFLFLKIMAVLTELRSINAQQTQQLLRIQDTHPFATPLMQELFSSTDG
How it was run: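 Luminescent readout (One-Glo luciferase, 30 min room temperature) followed 24 hr compound treatment at 37 C of rPXR cells plated 2,000 per well and preincubated 5hr; qHTS format with compounds delivered in DMSO.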

[9] = molecular target: Nuclear receptor subfamily 1 group I member 2 (Homo sapiens) (UniProt O75469); assay: CYP3A4 induction through human pregnane X receptor (PXR) by small molecules, qHTS assay (AID 1346984); note: nearly all actives have a fitted effect of over 40% in size
How it was run: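 Luminescence readout: luciferase signal after One-Glo (30 min, room temperature), following 3 h at 37C with 3uM final Luciferin-IPA P450 substrate. Cells were DPX-2 (HepG2, PXR/CYP3A4-luc co-transfected) dosed for 24 h.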

[10] = molecular target: Nuclear receptor subfamily 1 group I member 2 (Homo sapiens) (UniProt O75469); assay: Human pregnane X receptor (PXR) activation by small molecules, qHTS assay (AID 1346985); note: nearly all actives have a fitted effect of over 40% in size; note: potency is the fitted concentration of half-maximal effect
How it was run: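 DPX-2 cells (HepG2 co-transfected with a PXR response element and a CYP3A4-promoter luciferase construct) were seeded at 2,000 per well, rested 5 hr at 37C, then exposed to DMSO-dissolved compounds for 24 hr. Activation was read as luciferase luminescence.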
% is set by controls: 0 for no effect and ±100 for the full control effect.

CCOC(=O)CC(=O)c1ccccc1
active: Potency [6] 68.6 µM
inactive: outcome [1] | Potency [2] | Potency [3] | Potency [4] | outcome [5]

CC(C)CCCCOC(=O)c1ccccc1C(=O)OCCCCC(C)C
inactive: outcome [1] | Potency [2] | Potency [3] | Potency [4] | Potency [7] | Potency [6]

C=C(C)C(=O)OCCNC(C)(C)C
inactive: outcome [1] | Potency [2] | Potency [3] | Potency [4] | outcome [5] | Potency [6]

COc1cc(C(=S)N2CCOCC2)cc(OC)c1OC
inactive: outcome [1] | Potency [2] | Potency [3] | Potency [4] | Potency [7] | Potency [6] | max activation [8] -2.22% | Potency [9] | Potency [10]

Cc1cccc(OCC(O)CNC(C)(C)C)c1C (centres undefined)
inactive: outcome [1] | Potency [2] | Potency [3] | Potency [4] | Potency [7] | Potency [6]

C=C(C)C(=O)OCC(C)(C)COC(=O)C(=C)C
inactive: outcome [1] | Potency [2] | Potency [3] | Potency [4] | outcome [5] | Potency [6]

CCCCCCCCCCCCCC
inactive: outcome [1] | Potency [2] | Potency [3] | Potency [4] | outcome [5] | Potency [6]

Cc1ccc2c(c1)OCC(=O)CO2
inactive: outcome [1] | Potency [2] | Potency [3] | Potency [4] | outcome [5] | Potency [6]

Nc1ccc(S(=O)(=O)Nc2ccc(Cl)nn2)cc1
inactive: outcome [1] | Potency [2] | Potency [3] | Potency [4] | outcome [5] | Potency [6] | max activation [8] -0.0524% | Potency [9] | Potency [10]

CC(C)(C)NC(N)=O
inactive: outcome [1] | Potency [2] | Potency [3] | Potency [4] | outcome [5] | Potency [6]

C[C@@H](O)[C@H]1C(=O)N2C(C(=O)O)=C(SCCN=CN)C[C@H]12
inactive: outcome [1] | Potency [2] | Potency [3] | Potency [4] | Potency [7] | Potency [6] | max activation [8] -4.86% | Potency [9] | Potency [10]

CCN(C)C(=O)Oc1cccc([C@H](C)N(C)C)c1
inactive: outcome [1] | Potency [2] | Potency [3] | Potency [4] | outcome [5] | Potency [6] | max activation [8] 7.36% | Potency [10]

Cc1c(I)c(=O)n(-c2ccccc2)n1C
inactive: outcome [1] | Potency [2] | Potency [3] | Potency [4] | outcome [5] | Potency [7] | Potency [6] | max activation [8] -0.919% | Potency [10]

BrCc1cccc(Oc2ccccc2)c1
inactive: outcome [1] | Potency [2] | Potency [3] | Potency [4] | outcome [5]
active: Potency [6] 61.1 µM

CCOC(=O)[C@H](CCc1ccccc1)N[C@@H](C)C(=O)N1C(=O)N(C)C[C@H]1C(=O)O
inactive: outcome [1] | Potency [2] | Potency [3] | Potency [4] | outcome [5] | Potency [7] | Potency [6] | max activation [8] -1.3% | Potency [9] | Potency [10]

O=C(OCC(COC(=O)c1cccnc1)(COC(=O)c1cccnc1)COC(=O)c1cccnc1)c1cccnc1
inactive: outcome [1] | Potency [2] | Potency [3] | Potency [4] | outcome [5] | Potency [6]

CC(=O)NCCCCCC(=O)O
inactive: outcome [1] | Potency [2] | Potency [3] | Potency [4] | outcome [5] | Potency [7] | Potency [6] | max activation [8] 0.55% | Potency [9] | Potency [10]

C=COCCOCCOCCOC=C
inactive: outcome [1] | Potency [2] | Potency [3] | Potency [4] | outcome [5] | Potency [6]

CC(=O)c1sc(C)nc1C
inactive: outcome [1] | Potency [2] | Potency [3] | Potency [4] | outcome [5] | Potency [6]

Nc1ccc([N+](=O)[O-])c(N)c1
active: Potency [4] 53.1 µM
inactive: outcome [1] | Potency [3] | outcome [5]

CC(=O)c1ccc2c(c1)Cc1ccccc1-2
inactive: outcome [1] | Potency [3] | Potency [4] | outcome [5] | Potency [7]
active: Potency [6] 54.5 µM

COc1ccc(C2CNC(=O)C2)cc1OC1CCCC1 (centres undefined)
inactive: outcome [1] | Potency [2] | Potency [3] | Potency [4] | Potency [7] | max activation [8] -2.12%

CCOc1cc(NC(C)=O)ccc1C(=O)OC
inactive: outcome [1] | Potency [2] | Potency [3] | Potency [4] | Potency [6] | max activation [8] -4.18% | Potency [9] | Potency [10]

CC(CN)CC(C)(C)CCN (centres undefined)
inactive: outcome [1] | Potency [2] | Potency [3] | outcome [5] | Potency [7] | Potency [6]

NCCS
inactive: outcome [1] | Potency [2] | Potency [3] | Potency [4] | Potency [7] | Potency [6] | max activation [8] -0.0213% | Potency [9] | Potency [10]

COC(=O)c1ccccc1C(=O)c1ccc(OCCN2CCCCC2)cc1
inactive: outcome [1] | Potency [3] | Potency [4] | outcome [5] | Potency [7] | max activation [8] -0.568% | Potency [10]

COc1ccc2c(c1OC)C(=O)O[C@@H]2[C@H]1c2c(cc3c(c2OC)OCO3)CCN1C
inactive: outcome [1] | Potency [3] | outcome [5] | max activation [8] 8.04% | Potency [9]
active: Potency [4] 13.3 µM | Potency [7] 15 µM | Potency [6] 11.9 µM | Potency [10] 22.4 µM

CCCCCCCCCCl
inactive: Potency [2] | Potency [3] | Potency [4] | outcome [5] | Potency [7] | Potency [6]

N[C@@H](CCC(=O)Nc1ccc([N+](=O)[O-])cc1)C(=O)O
inactive: outcome [1] | Potency [3] | Potency [4] | outcome [5] | Potency [6]
active: Potency [7] 54.5 µM

C=C(C)C(=O)OCc1ccccc1
inactive: Potency [2] | Potency [3] | Potency [4] | outcome [5] | Potency [7] | Potency [6]
